In PubChem BioAssay AID720647 (Broad Institute, 2013) one finds inhibition data, which are given here for 47 compounds.

SMILES strings stand for the structures. The whole screen tested about 380,000 compounds, of which about 1,300 (0.34%) were called active. For the sample, actives were picked, then their nearest neighbours and some compounds at random. Values without a mark were called inactive.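 Rule for the calls: active = drop in luminescence signal, shown as inhibition above about 50% in the replicate tests (limit read from the data, passing the limit was not always enough); inconclusive = probably only some replicates passing the limit; inactive = the rest.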

This test relates to Drosophila bursicon receptor LGR2 (rickets). Description: LGR2 cAMP reporter signal reduction – cell-based, HEK293, CRE-luciferase reporter, bursicon stimulation, primary screen (AID 720647).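 Note: agonist challenge used bursicon conditioned medium at about half maximal strength.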 As to conditions: bursicon-stimulated, 4 h, at 9.99 µM, hits give high values. (In general: Reporter assays use an easily measured gene product as a stand-in for the process of interest.)
As usually defined, the inhibition is the drop in the measured response relative to a control, in per cent. Take `O=S(=O)(Nc1ccc(O)c2ccccc12)c1ccc(OC(F)(F)F)cc1`: the inhibition was 58.8% (active).
The value for `C[C@H](CO)N1C[C@H](C)[C@H](CN(C)C(=O)Nc2ccc(F)cc2)Oc2ccc(NC(=O)Cc3cn(C)c4ccccc34)cc2CC1=O` was 10.8%.
The value for `CCC(=O)N1CCC2(CC1)CN(S(C)(=O)=O)[C@@H](CO)c1c2c2ccc(OC)cc2n1C` was -17.4%; that for `Cc1nc(=O)c(-c2ccccc2)c(C)n1-c1ccc(Br)cc1` was 4.28%.
The value for `Cc1ccc(C(=O)N/C(=C/c2ccc(-c3cccc([N+](=O)[O-])c3)o2)C(=O)NCCCN(C)C)cc1` was 77.8% (active).
As to `CCCN1[C@@H]2c3ccc(C4=CCCC4)c(=O)n3C[C@@H]2[C@@H](CO)[C@@H]1C(=O)NCc1ccccn1`, the inhibition was -8.46%.
The value for `COc1cccc2cc(C(N)=O)/c(=N\NC(=O)c3ccccc3)oc12` was 72.2% (active); that for `CC(C)NC(=O)N(C)C[C@H]1OCCCC[C@H](C)Oc2ccc(NC(=O)CCC(F)(F)F)cc2C(=O)N([C@H](C)CO)C[C@H]1C` was 1.7%; that for `O=C(CCc1ccccc1F)N1CCN(c2ccccc2)CC1` was -17%.
The value for `Cc1ccnc(N2C(=O)c3ccccc3C2Nc2ccc3c(c2)OCCO3)c1` (configuration not stated) was 66.5% (active); that for `COc1cccc(C(NC(C)=O)c2nc(-c3ccccc3OC)cs2)c1` (configuration not stated) was -5.66%; that for `Cc1nc(-c2ccccc2)cn2c1nc1ccccc12` was 3%.
The value for `COC(=O)C[C@H]1CC[C@H](NC(=O)Nc2ccc(C(F)(F)F)cc2)[C@H](CO)O1` was -0.777%; that for `C[C@H](CO)N1C[C@H](C)[C@H](CN(C)Cc2ccncc2)Oc2ccc(NC(=O)C3CCCCC3)cc2CC1=O` was 10.2%.
As for `COc1ccccc1C#Cc1ccc([C@H]2[C@@H](C#N)N(C(=O)C3CCCCC3)[C@@H]2CO)cc1`, the inhibition is 18.3%.
The value for `CCN(CC)C(=O)Cn1cc(S(=O)(=O)CC(=O)NCc2ccc3c(c2)OCO3)c2ccccc21` was -11.7%.
Take `O=C(C[C@H]1C=C[C@@H](NC(=O)Nc2cc(F)ccc2F)[C@H](CO)O1)NCCCN1CCOCC1`: the inhibition is -7.04%.
As for `COc1ccc(-c2csc(Nc3ccccn3)n2)cc1`, the figure is 78.5% (active); as for `COc1ccc2c3c(n(C)c2c1)[C@H](CO)NCC31CCN(C(=O)Nc2ccccc2F)CC1`, -4.04%; as for `O=C(O)CC(CC(=O)N1CCOCC1)c1ccccc1` (configuration not stated), 7.83%.
As for `CCOC(=O)C1=C(c2ccc(OC)cc2)C(=O)c2ccccc2C1=O`, the inhibition is 99.6% (active).
The value for `CSc1ncnc2c1ncn2CCCNCc1ccco1` was -1.41%; that for `CCOc1ccc(NC(=O)N2CCN(CC)CC2)cc1` was -10.6%; that for `O=c1c2c(nc3cc(-c4cccc(Cl)c4)[nH]n13)CCCC2` was 53.6% (active).
With `O=C(C[C@H]1C=C[C@H](NC(=O)Cc2ccccn2)[C@@H](CO)O1)NCCc1ccccc1`, the inhibition is 12.4%.
For `COc1cccc2cc(/C(C)=N/NC(=O)c3ccco3)oc12`, the inhibition was -27.1%.
As for `COc1ccc(-c2ccc3c(c2)[C@@H]2[C@@H](CCN2S(=O)(=O)c2ccccc2F)[C@H](CO)N3)cc1`, the figure is -25.5%.
For the compound `O=C(c1ccc(F)cc1)N1CC2(C1)[C@H](c1ccccc1)[C@@H](CO)N2Cc1ccccn1`, the inhibition is -5%.
On to `COCC#Cc1ccc([C@@H]2[C@H](CO)N3C(=O)CN(C(=O)C4CCC4)C[C@@H]23)cc1`, for which the inhibition was 3.87%.
For `C/C(=N/OC(=O)c1cccc(C(F)(F)F)c1)c1cnccn1`, the inhibition was 16.7%.
For the compound `N#C[C@H]1[C@H](c2ccc(C#Cc3ccc(F)cc3)cc2)[C@@H](CO)N1C(=O)C1CCCC1`, the inhibition is 16.6%.
Take `O=C(Nc1ccc2c(c1)[C@H]1C[C@@H](CC(=O)N3CCc4ccccc4C3)O[C@H](CO)[C@H]1O2)Nc1ccccc1F`: the inhibition was 12.8%.
The value for `CN1C(=O)c2cc(NC(=O)C3CC3)ccc2OC[C@H]2O[C@H](CC(=O)O)CC[C@H]21` was -1.87%; that for `C[C@H](CO)N1C[C@H](C)[C@H](CN(C)C(=O)Nc2ccccc2C(F)(F)F)OCc2cn(nn2)CCCC1=O` was 3.25%.
As for `COCC(=O)N1[C@H](C(=O)N2CCN(C)CC2)[C@@H](CO)[C@@H]2Cn3c(ccc(C4=CCCC4)c3=O)[C@@H]21`, the figure is -13.3%; as for `CCCC#Cc1cnc2c(c1)C(=O)N([C@H](C)CO)C[C@H](C)[C@@H](CN(C)S(=O)(=O)c1ccccc1)O2`, -10.8%; as for `c1c2c(cc3sc(N4CCCCC4)nc13)OCCO2`, 85.3% (active).
With `C[C@@H]1CN([C@H](C)CO)C(=O)c2cc(-c3ccccc3)cnc2O[C@H]1CN(C)C(=O)NC1CCCC1`, the inhibition is 9.83%.
As for `CC(=O)Nc1ccc(-c2csc(NC(=O)Nc3ccccc3)n2)cc1`, the figure is 94.1% (active).
The value for `C[C@H]1CN([C@@H](C)CO)C(=O)c2cccc(NC(=O)CCCCCC(=O)Nc3ccccc3N)c2O[C@H]1CN(C)C(=O)Nc1ccccc1` was 0.187%; that for `O=C(NCCc1ccc(C(F)(F)F)cc1)c1ccc2c(c1)OCO2` was -2.8%; that for `COCC(=O)N1CCCCN2[C@H](CO)[C@H](c3ccc(C#Cc4ccc(OC)cc4)cc3)[C@H]2C1` was -13.1%.
Take `O=C(CSc1ccccc1F)NC1CCS(=O)(=O)C1` (configuration not stated): the inhibition is 23.4%.
Consider `Cc1ccc(N/C=C/C(=O)c2ccccc2)cc1C`, for which the inhibition was 74.5% (active).
The value for `COc1ccc(S(=O)(=O)N(C)C[C@@H]2OCCCC[C@@H](C)Oc3ccc(N(C)C)cc3C(=O)N([C@@H](C)CO)C[C@@H]2C)cc1` was -3.31%; that for `O=C(C[C@H]1CC[C@H]2[C@@H](COC[C@@H](O)CN2Cc2ccccc2)O1)N[C@@H]1CCN(Cc2ccccc2)C1` was 1.95%; that for `CC(C)NC(=O)N(C)C[C@@H]1OCCCC[C@@H](C)Oc2ccc(NC(=O)CCCN(C)C)cc2C(=O)N([C@@H](C)CO)C[C@@H]1C` was 0.91%.
